Assay [1] in a line: qHTS profiling for inhibitors of Plasmodium falciparum (3D7) proliferation (AID 743322).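 Also: infected erythrocytes exposed to compound for 72 h before lysis; 100% = DMSO vehicle wells and 0% = 0.29 µM artemisinin.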 Conditions: P. falciparum 3D7 proliferation; at 28.7 µM (top of the series) unless noted. The method in brief:
(§1)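 Erythrocytes infected with P. falciparum (0.3% parasitemia, 2.5% hematocrit) incubated with compounds 72 h at 37 C, 5% CO2. Lysis with saponin/Triton buffer containing SYBR Green I, overnight at room temperature in the dark; DNA fluorescence (485/535 nm) normalised to 0.29 uM artemisinin and DMSO.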
(Quantitative high-throughput screening tests each substance at several concentrations.)

Assay [2] can be described thus: qHTS profiling for inhibitors of Plasmodium falciparum (DD2) proliferation (AID 743323). As to conditions: lower = more inhibition; at 28.7 µM (top of the series) unless noted. The method in brief: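 P. falciparum Dd2-infected erythrocytes (0.3% parasitemia, 2.5% hematocrit) exposed 72 h at 37 C, 5% CO2. Lysis with SYBR Green, overnight at room temperature, fluorescence 485/535 nm; normalized to 0.29 uM artemisinin and DMSO.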

Assay [3] in a line: qHTS profiling for inhibitors of Plasmodium falciparum (HB3) proliferation (AID 743324; active = well fitted curve in the direction sought with a large enough effect; an effect the other way counts as inactive or inconclusive;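 also: 100% = DMSO vehicle wells and 0% = artemisinin-treated control wells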). Conditions: Plasmodium falciparum HB3 blood-stage proliferation; at 28.7 µM (top of the series) unless noted. The method in brief: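 P. falciparum HB3 grown in erythrocytes (0.3% parasitemia, 2.5% hematocrit final) with compound for 72 h at 37 C, 5% CO2. Parasite DNA detected by SYBR Green after saponin/triton lysis overnight; normalized to 0.29 uM artemisinin and DMSO.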

Assay [4] in a line: qHTS profiling of the MIPE4 collection as inhibitors of Plasmodium falciparum (3D7) proliferation (AID 743344).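 Also: scaled between DMSO vehicle wells and 0.29 µM artemisinin as full inhibition.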 As to conditions: P. falciparum 3D7 in erythrocytes, SYBR Green DNA fluorescence, 72 h; at 28.5 µM (top of the series) unless noted. The method in brief:
as §1

Assay [5] in a line: qHTS profiling of the MIPE4 collection as inhibitors of Plasmodium falciparum (DD2) proliferation (AID 743345). Conditions: P. falciparum Dd2 in erythrocytes, SYBR Green DNA, 72 h; at 28.5 µM (top of the series) unless noted. In short, it runs like this: as §1
The nature of assay [6]: qHTS profiling of the MIPE4 collection as inhibitors of Plasmodium falciparum (DD2) proliferation (Rep 2) (AID 743346). Conditions: P. falciparum Dd2 in erythrocytes, SYBR Green DNA, 72 h; at 28.5 µM (top of the series) unless noted. The method in brief: as §1
Assay [7] is described as follows: qHTS profiling of the MIPE4 collection as inhibitors of Plasmodium falciparum (HB3) proliferation (AID 743347).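 Also: plate controls were DMSO vehicle wells for no effect and artemisinin wells for full effect.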 Conditions: P. falciparum HB3 in erythrocytes, SYBR Green DNA, 72 h; at 28.5 µM (top of the series) unless noted. The method in brief: as §1
Assay [8] can be described thus: High-throughput drug toxicity screening in the BPDCN cell line Gen2.2 (AID 1224824).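 Also: cells exposed to compounds for 48 h before reading.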 Conditions: Gen2.2 BPDCN cells; at 45.8 µM (top of the series) unless noted. The method in brief:
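Seed 500 exponentially growing Gen2.2 cells/well; add compounds by pin tool; incubate 48 h, 37 °C, 5% CO2; add CellTiter-Glo, 15 min RT; read luminescence. % activity vs DMSO (100%) and bortezomib (0%).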

Assay [9] is described as follows: High-throughput drug toxicity screening in the BPDCN cell line Cal-1 (AID 1224825). Conditions: Cal-1 BPDCN cell viability, qHTS; at 45.8 µM (top of the series) unless noted. In short, it runs like this: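 500 Cal-1 cells/well, RPMI + glutamine + 10% FBS (phenol red-free); cpd added by pin tool; 48 h, 37C, 5% CO2; CTG 15 min RT, lumi read. Normalised: DMSO 100%, bortezomib 9.2 uM 0%.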

Assay [10] is described as follows: qHTS assay for measurement of the activity of small molecule inhibitors on Zika virus induced Caspase-3 activity in human iPSC derived neural progenitor cells (hNPCs) (AID 1224857; active = well fitted curve in the direction sought with a large enough effect; an effect the other way counts as inactive or inconclusive; also: % of control where 0% means no effect; nearly all actives have a fitted effect of over 65% in size). In short, it runs like this:
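After overnight (16–20 h) culture at 350 cells/well, hNPCs get compound, then ZIKV 2 FFU/cell one hour later. Six hours on, Caspase-Glo 3/7 is added and luminescence measured.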

A short description of assay [11]: qHTS assay for measurement of the activity of small molecule inhibitors on Zika virus induced Caspase-3 activity in human astrocytoma cells (AID 1224859; active = well fitted curve in the direction sought with a large enough effect; an effect the other way counts as inactive or inconclusive;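 also: plate controls were ZIKV-infected untreated cells for no effect and uninfected cells for full effect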). In short, it runs like this: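 Inhibition of Zika-induced caspase-3/7 activity: SNB-19 cells, 1 h compound pretreatment, ZIKV 2 FFU/cell for 6 h at 37 C, Caspase-Glo luminescence read-out.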
Assay [12] in a line: qHTS Screen of the MIPE 4.0 Collection Against Ewings Sarcoma (RDES) (AID 1259252; active = well fitted curve in the direction sought with a large enough effect; an effect the other way counts as inactive or inconclusive; also: nearly all actives have a fitted effect of over 35% in size; also: potency is read from the fitted curve at half-maximal effect). In short, it runs like this:
(§2)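 CellTiter-Glo luminescence after 48 h compound exposure (titration) gave viability; percent activity used DMSO-treated cells as no inhibition and medium-only wells as full inhibition. Cells grown in RPMI/5% FBS, dosed 4 h post-seeding.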

Assay [13] can be described thus: qHTS Screen of the MIPE 4.0 Collection Against Ewings Sarcoma (TC32) (AID 1259256; active = well fitted curve in the direction sought with a large enough effect; an effect the other way counts as inactive or inconclusive; also: nearly all actives have a fitted effect of over 45% in size; also: potency is read from the fitted curve at half-maximal effect). In short, it runs like this:
as §2

A short description of assay [14]: qHTS Screen of the MIPE 4.0 Collection Against Ewings Sarcoma (EW8) (AID 1259255; active = well fitted curve in the direction sought with a large enough effect; an effect the other way counts as inactive or inconclusive;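 also: 100% = DMSO-treated cells and 0% = medium-only wells without cells; nearly all actives have a fitted effect of over 35% in size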). The method in brief: as §2
Assay [15] in a line: qHTS Screen of the MIPE 4.0 Collection Against Ewings Sarcoma (TC71) (AID 1259253; active = well fitted curve in the direction sought with a large enough effect; an effect the other way counts as inactive or inconclusive; also: nearly all actives have a fitted effect of over 40% in size; also: potency is read from the fitted curve at half-maximal effect). In short, it runs like this:
as §2

A short description of assay [16]: Identifying Small Molecule Inhibitors of Pancreatic Cancer Stem Cells (A2780, Spheroid) (AID 1259357; active = well fitted curve in the direction sought with a large enough effect; an effect the other way counts as inactive or inconclusive;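 also: spheroids pre-formed over 14 days in stem cell medium on hydrogel; potency is read from the fitted curve at half-maximal effect; compound exposure lasted 48 h before the ATP luminescence read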). As to conditions: Potency: A2780 spheroid viability. In short, it runs like this:
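Spheroids grown 14 days in stem cell media on nonadherent hydrogel before screening; cells attached 4 h, then compound exposure 48 h at 37C, 5% CO2. CellTiter-Glo luminescence normalized to DMSO (no inhibition) and no-cell wells (full inhibition).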

Records with an inconclusive call do not appear. The source made the active and inactive calls. Unless noted, no rule for the calls is given here.

Take `Fc1ccc(Cl)cc1-c1nc(Nc2ccncc2)c2nccnc2n1`: the remaining parasite growth % (stronger effect = lower value) in assay [1] worked out at 5.45%. This molecule had an activity, percent of control in [2] of 25.3%. In addition, the remaining proliferation (% of control), lower = more inhibition in assay [3] came out at 13.2%. For the same molecule, the parasite growth, % of DMSO control in assay [4] was found to be 22.1%. The parasite growth remaining, % of DMSO control (lower = more inhibition) in assay [5] stood at 37%. Besides, the parasite growth, % of control (lower = inhibition) in [6] amounted to 30.8%. In addition, the growth, % of control in assay [7] came out at 8.98%. In addition, the cell viability, % of control (lower = more cytotoxic) in [8] was 443%. In assay [9], the viability (% of control) is 85.1%. For the same molecule, the Potency entry in assay [10], in [11] and in assay [12] was “inactive” throughout. In assay [13], the Potency is 1.32 µM (active).
Turning to `Cc1cccc(-c2nn(C(=S)Nc3ccccc3)cc2-c2ccnc3ccccc23)n1`, in assay [1], the remaining parasite growth % (stronger effect = lower value) was found to be 91.2%. Moreover, the remaining proliferation (% of control), lower = more inhibition in assay [3] came out at 79.6%. This molecule also registered a parasite growth, % of DMSO control in assay [4] of 40.4%. Further, in assay [5], the parasite growth remaining, % of DMSO control (lower = more inhibition) turned out to be 86.3%. Moreover, the parasite growth, % of control (lower = inhibition) in [6] was 66.8%. In assay [7], this molecule displayed a growth, % of control of 99.5%. For the same molecule, the cell viability, % of control (lower = more cytotoxic) in assay [8] came to 560%. In [9], this molecule came in with a viability (% of control) of 91.8%. The Potency entry in assay [10], in assay [11], in assay [14] and in assay [13] was “inactive” throughout.
Turning to `NC(=O)C1CCCc2c1[nH]c1ccc(Cl)cc21` (stereo unspecified), in assay [1], the remaining parasite growth % (stronger effect = lower value) is 100%. Further, in assay [3], the remaining proliferation (% of control), lower = more inhibition worked out at 95%. The molecule also returned a parasite growth, % of DMSO control in assay [4] of 92%. Also, the parasite growth remaining, % of DMSO control (lower = more inhibition) in assay [5] was 112%. Further, in assay [6], the parasite growth, % of control (lower = inhibition) worked out at 145%. In assay [7], this molecule returned a growth, % of control of 106%. The cell viability, % of control (lower = more cytotoxic) in [8] turned out to be 67%. The molecule also showed a viability (% of control) in assay [9] of 67.2%. Also, the Potency entry in assay [10], in assay [11] and in [14] was “inactive” throughout. The Potency in [12] is 6.62 µM (active).
For `CNCc1ccc(-c2[nH]c3cc(F)cc4c3c2CCNC4=O)cc1`, the remaining parasite growth % (stronger effect = lower value) in assay [1] came out at 28.7%. Also, in assay [3], the remaining proliferation (% of control), lower = more inhibition is 54%. The same molecule showed a parasite growth, % of DMSO control in assay [4] of 47.4%. Also, the parasite growth remaining, % of DMSO control (lower = more inhibition) in assay [5] was 85%. The parasite growth, % of control (lower = inhibition) in assay [6] amounted to 51.1%. In addition, the growth, % of control in assay [7] was determined as 18.7%. The cell viability, % of control (lower = more cytotoxic) in assay [8] came to 80.5%. The molecule further had a viability (% of control) in assay [9] of 15.1%. The Potency entry in assay [10] and in assay [11] was “inactive” in each case. Further, in assay [13], the Potency was 16.6 µM (active).
`CCC(=O)N[C@H]1CC[C@H](C(=O)N(C)c2ccc(-c3nc4ccccc4o3)cc2)C1`: in assay [1], the remaining parasite growth % (stronger effect = lower value) stood at 58.5%. In addition, in [2], the activity, percent of control stood at 55.3%. In assay [3], this molecule came in with a remaining proliferation (% of control), lower = more inhibition of 35.8%. Besides, the parasite growth, % of DMSO control in assay [4] amounted to 28.4%. Moreover, in assay [5], the parasite growth remaining, % of DMSO control (lower = more inhibition) is 65.1%. In addition, in [6], the parasite growth, % of control (lower = inhibition) was determined as 41.7%. In [7], this molecule registered a growth, % of control of 33.6%. Besides, the cell viability, % of control (lower = more cytotoxic) in [8] was 198%. In assay [9], this molecule displayed a viability (% of control) of 92.1%. Moreover, the Potency result in assay [10] and in assay [11] was “inactive” in each case. The Potency is 2.35 µM (active) in [15] and 14.8 µM (active) in [16].
Consider `CCN(CCCO)CCCOc1ccc2c(Nc3cc(CC(=O)Nc4cccc(F)c4)[nH]n3)ncnc2c1`, for which the remaining parasite growth % (stronger effect = lower value) in assay [1] was -1.31%. The activity, percent of control in assay [2] was 1.34%. For the same molecule, in assay [3], the remaining proliferation (% of control), lower = more inhibition was 0.759%.
In the case of `Cn1c(=O)c(F)c(Nc2ccc(I)cc2F)c2c(=O)n(C[C@@H](O)CO)cnc21`, the remaining parasite growth % (stronger effect = lower value) in assay [1] is 83.3%. In addition, the remaining proliferation (% of control), lower = more inhibition in assay [3] amounted to 68.4%. Also, the parasite growth, % of DMSO control in [4] was 12.8%. Further, the parasite growth remaining, % of DMSO control (lower = more inhibition) in assay [5] was determined as 86.9%. In addition, the parasite growth, % of control (lower = inhibition) in assay [6] was determined as 24.5%. The same molecule came in with a growth, % of control in assay [7] of 7.31%. For the same molecule, in [8], the cell viability, % of control (lower = more cytotoxic) was 18%. The viability (% of control) in [9] was determined as 33%. Also, the Potency entry in [10], in [11], in assay [15], in assay [14] and in assay [13] was “inactive” throughout.
Regarding `c1ccc(-c2nn3c(c2-c2ccnc4cc(OCCN5CCOCC5)ccc24)CCC3)nc1`, in assay [1], the remaining parasite growth % (stronger effect = lower value) was 81.9%. Further, in assay [3], the remaining proliferation (% of control), lower = more inhibition came out at 50.9%. The parasite growth, % of DMSO control in [4] was 25.6%. Moreover, the parasite growth remaining, % of DMSO control (lower = more inhibition) in assay [5] came to 50.6%. Moreover, the parasite growth, % of control (lower = inhibition) in [6] came to 58.7%. Besides, the growth, % of control in assay [7] turned out to be 17.9%. In assay [8], the cell viability, % of control (lower = more cytotoxic) turned out to be 857%. Besides, the viability (% of control) in [9] came out at 73.1%. In addition, the Potency entry in assay [10] and in [11] was “inactive” in each case. For the same molecule, in [15], the Potency is 18.7 µM (active).
For `CCC(C)N(C)C(=O)c1cc2ccccc2c(-c2ccccc2Cl)n1` (stereo unspecified), in assay [1], the remaining parasite growth % (stronger effect = lower value) was 86.5%. The molecule further showed an activity, percent of control in [2] of 80.9%. The molecule further yielded a remaining proliferation (% of control), lower = more inhibition in [3] of 42%. Further, the parasite growth, % of DMSO control in assay [4] was 39%. Besides, the parasite growth remaining, % of DMSO control (lower = more inhibition) in [5] was determined as 83.4%. The parasite growth, % of control (lower = inhibition) in assay [6] was found to be 53.7%. Further, the growth, % of control in [7] amounted to 53.6%. Also, the cell viability, % of control (lower = more cytotoxic) in assay [8] turned out to be 95%. In addition, the viability (% of control) in [9] was 94.3%. The Potency result in assay [10], in assay [11] and in assay [14] was “inactive” each time. In addition, the Potency in [15] is 23.5 µM (active).
